Test results from PMC5540273 (PLoS ONE, 2017).
Like-named read-outs stand apart in the source and are kept apart here.

Columns and labels:
DMPK2 = system: T1, DMPK2; conditions: concentration: 1 μM, replicates: in singlicate; n = 1
T1 construct: gene CDC42BPG

DMPK = conditions: concentration: 1 μM, replicates: in singlicate; n = 1
DRAK1 = system: T2, DRAK1; conditions: concentration: 1 μM, replicates: in singlicate; n = 1
T2 construct: gene STK17A

DRAK2 = system: T3, DRAK2; conditions: concentration: 1 μM, replicates: in singlicate; n = 1
T3 construct: gene STK17B

DYRK1A = conditions: concentration: 1 μM, replicates: in singlicate; n = 1
DYRK1B = conditions: n = 1
DYRK2 = conditions: concentration: 1 μM, replicates: in singlicate; n = 1
EGFR = conditions: concentration: 1 μM, replicates: in singlicate; n = 1
EIF2AK1 = conditions: concentration: 1 μM, replicates: in singlicate; n = 1
EPHA1 = conditions: concentration: 1 μM, replicates: in singlicate; n = 1
[1] = concentration: 1 μM, replicates: in singlicate
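Also: KINOMEscan kinase panel screen.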

SMILES	%Inh (DMPK2) [%]	%Inh (DMPK) [%]	%Inh (DRAK1) [%]	%Inh (DRAK2) [%]	%Inh (DYRK1A) [%]	%Inh (DYRK1B; [1]) [%]	%Inh (DYRK2) [%]	%Inh (EGFR) [%]	%Inh (EIF2AK1) [%]	%Inh (EPHA1) [%]	%Inh (DYRK1B; 1 µM) [%]
CC(=O)c1cccc(NC(=O)NC2CCN(c3ccnc(Nc4ccc(F)cc4)n3)C2)c1 (stereo not shown) [GSK1379710]	6	0	6	0	0	27	17	18	0	7	–
Cn1cncc1C(=O)NC1CCN(c2ccnc(Nc3ccc(F)cc3)n2)C1 (stereo not shown) [GSK1379717]	0	0	0	0	0	21	0	15	3	2	–
COc1ccc(Nc2nccc(N3CCC(NC(=O)C(C)c4ccc(Cl)cc4)CC3)n2)cc1 (stereo not shown) [GSK1379812]	6	1	0	0	99.2	0	19	0	0	0	–
Cc1ccc(NC(=O)Nc2ccc(Cl)c(C(F)(F)F)c2)cc1-c1ccc(C(=O)Nc2ccncc2)cc1 [GSK1398470]	12	0	0	0	12	19	29	25	78	6	–
COc1nccc(-c2c(-c3ccc(F)cc3)ncn2CCCN2CCOCC2)n1 [SB-282852]	0	8	0	0	0	61	10	8	8	0	–
Cc1c(Cn2c3ccccc3n3c(=O)cc(N4CCOCC4)nc23)cccc1C(F)(F)F [GSK2306394]	0	0	0	0	7	0	14	48	0	0	–
COc1ccc(-c2coc3ccc(-c4nnc(C)o4)cc23)cc1	0	0	0	0	40	0	0	0	0	0	–
CC(=O)c1c(C)c2cnc(Nc3ccn(C)n3)nc2n(C2CCCC2)c1=O	1	0	0	0	13	0	0	5	0	4	–
O=C1NC(=O)C(c2ccc(Cl)cc2)=C1Nc1cccc(Cl)c1 [SB-317651]	0	0	4	0	15	52	1	20	4	0	–
CS(=O)(=O)Cc1ccc(Nc2nccc(-c3c(-c4cccc(NC(=O)C5CCCCC5)c4)nn4ncccc34)n2)cc1 [GSK350559]	35	0	0	0	26	–	5	68	22	6	0
Fc1ccc(-c2nc3n(c2-c2ccncc2)CCS3)cc1 [GI98581]	82	16	0	0	15	13	24	32	0	8	–
COc1cccc(CNC(=O)NC2CCN(c3ccnc(Nc4ccc(F)cc4)n3)C2)c1 (stereo not shown) [GSK1379723]	0	0	0	0	39	5	4	21	0	12	–
O=C(Nc1n[nH]c2nc(-c3cccs3)c(Br)cc12)C1CC1 [SB-735297]	0	0	25	0	13	0	26	0	0	21	–
COc1cccc(NC(=O)Nc2ccc(C)c(-c3ccc(C(=O)Nc4ccncc4)cc3)c2)c1 [GSK1398474]	5	0	0	9	9	43	22	17	7	20	–
CCCCc1nn2ncccc2c1-c1ccnc(NC2CC2)n1 [GW684374]	0	0	0	0	12	3	6	26	0	11	–
CNC(=O)c1ccc(C)c(-n2c(C)cc(OCc3ccc(F)cc3F)c(Br)c2=O)c1	0	0	1	0	0	56	0	0	0	5	–
CNc1cc(-c2ccc3c(N)n[nH]c3c2)nc(N)n1 [GSK2224810]	10	0	95.3	77	64	43	90	17	0	9	–

SMILES	%Inh (DMPK2) [%]	%Inh (DMPK) [%]	%Inh (DRAK1) [%]	%Inh (DRAK2) [%]	%Inh (DYRK1A) [%]	%Inh (DYRK1B; [1]) [%]	%Inh (DYRK2) [%]	%Inh (EGFR) [%]	%Inh (EIF2AK1) [%]	%Inh (EPHA1) [%]	%Inh (DYRK1B; 1 µM) [%]
Fc1ccc(-c2nn3cccc(F)c3c2-c2ccncc2)cc1 [GW475620]	81	28	0	17	7	0	0	52	0	22	–
NS(=O)(=O)c1cccc(N/C=C2\C(=O)Nc3ccc(S(=O)(=O)Cc4c(Cl)cccc4Cl)cc32)c1 [GSK398099]	18	0	0	0	29	14	9	24	0	12	–
CSc1ccc(-c2nc3n(c2-c2ccncc2)CCC3)cc1 [SKF-105561]	0	0	1	0	3	0	0	7	0	12	–
O=C(Nc1n[nH]c2cc(-c3ccsc3)ccc12)C1CC1 [SB-732932]	0	0	17	0	0	12	28	0	0	3	–
CC[C@@H]1CO[C@H](C(=O)Nc2ccccc2)CN1c1cc(-c2ccc3c(N)n[nH]c3c2)nc(NC)n1 [GSK2376236]	5	0	95.3	68	1	0	12	71	0	3	–
Cc1ccccc1Cn1ccn2c(=O)cc(N3CCOCC3)nc12 [GSK2269905]	0	0	0	0	16	0	0	15	8	4	–
CCn1c(-c2c(N)noc2C)nc2cnccc21 [SB-737856]	99.8	0	0	0	30	0	4	24	3	0	–
COc1ccc(CSc2nnc(-c3ccc4ncsc4c3)o2)cc1C(F)(F)F	0	0	0	3	36	28	0	7	0	0	–
COc1cccc(C2=C(Nc3cc(Cl)c(O)c(Cl)c3)C(=O)NC2=O)c1 [SB-390767]	0	0	2	0	38	0	2	0	0	8	–
CCn1c(-c2ccccc2)nc2cnccc21 [SB-733416]	0	0	32	12	23	0	0	37	0	22	–
COC(=O)C(NC(=O)NC1CCN(c2ccnc(Nc3ccc(F)cc3)n2)C1)c1ccccc1 (stereo not shown) [GSK1379712]	1	0	2	0	0	17	13	23	0	10	–
COc1ccc(Nc2nccc(N3CCC(NC(=O)c4cc5ccccc5s4)C3)n2)cc1 (stereo not shown) [GSK1379738]	7	0	0	0	15	0	0	0	0	17	–
Cn1cnc2c(N)ncnc21 [SKF-97623]	0	0	8	0	0	36	0	13	0	0	–
O=c1cc(N2CCOCC2)nc2n(Cc3cccc(Cl)c3Cl)c3ccccc3n12 [GSK2299009]	24	10	3	0	28	15	16	30	24	14	–
Cl.Cl.Cl.N#Cc1ccc(CCNc2nccc(-c3cccc(CN4CCNCC4)c3)n2)cc1 [GSK2137462]	41	10	0	0	0	0	24	11	2	19	–
CNc1nc(-c2ccc3c(N)n[nH]c3c2)cc(N2C[C@@H](C(=O)NC3CCCCC3)OC[C@H]2C)n1 [GSK2375584]	11	0	39	2	7	0	0	24	0	14	–
COc1ccc(Nc2nccc(NCCNC(=O)Nc3cc(C)ccc3C)n2)cc1 [GSK1379899]	0	0	0	0	18	7	2	27	0	5	–
